NCOA2 inhibitor: inhibition of GAL4-SRC2 driven luciferase reporter, primary screen, SRC2 inhibitor project, cell-based, luminescence. Nuclear receptor coactivator 2 (Homo sapiens), Q15596. HEK293 GAL4-SRC2 luciferase reporter. 370,000 compounds, 0.17% hits. inhibition, % at 9 µM;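 active = inhibition above the mean inhibition of all tested compounds plus 3 SD, set per campaign, cut at about 52% in these data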;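 note: 0% = DMSO treated cells and 100% = cells given Gossypol at 36 µM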
NR2F2 inh: NR2F2 transcriptional activity inhibitors, primary screen, cell-based, luciferase reporter, HEK293T, luminescence; HEK293T NGFI-A luciferase reporter; COUP transcription factor 2 (Homo sapiens), P24468; AID 686940, 2013; 370,000 compounds, 0.7% hits; inhibition, % at 8.6 µM;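 active = inhibition above a per-plate cutoff, mean inhibition of test wells between control levels plus 3 SD, cut at about 38% in these data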;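 note: cells cotransfected with COUP-TFII expression vector driving the NGFI-A reporter; 0% = median of COUP-TF2 test wells and 100% = reporter-only cells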
GalR3 antagonist: GalR3 antagonists in HEK293 cells, primary screen, cell-based, fluorescence readout; AID 651719, 2012; Galanin receptor type 3 (Homo sapiens), O60755; HEK293 GalR3-CNG cAMP membrane potential fluorescence; galR3 body fused to GalR1 C-terminus; 360,000 compounds, 0.44% hits; inhibition, % at 3 µM;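 active = inhibition above the screen-wide average plus 3 SD, cut at about 13% in these data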;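 note: forskolin and galanin both at EC90 stimulate the cells; cAMP rise reported by CNG channel membrane potential dye signal; 0% = forskolin plus galanin with DMSO and 100% = forskolin alone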
SRC1 inh: SRC1 coactivator transcriptional activity inhibitors, primary screen, cell-based, luminescence. Nuclear receptor coactivator 1 (Homo sapiens), Q15788. HEK293 GAL4-SRC1 luciferase reporter. inhibition, % at 3.6 µM. 360,000 compounds, 0.12% hits;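 active = inhibition above the campaign mean plus 3 SD, with each screening campaign given its own cutoff, cut at about 60% in these data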;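 note: 0% = DMSO treated cells and 100% = gossypol at 36 µM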
Target sequence (Q15788 whole entry, looked up, the tested form may be a part): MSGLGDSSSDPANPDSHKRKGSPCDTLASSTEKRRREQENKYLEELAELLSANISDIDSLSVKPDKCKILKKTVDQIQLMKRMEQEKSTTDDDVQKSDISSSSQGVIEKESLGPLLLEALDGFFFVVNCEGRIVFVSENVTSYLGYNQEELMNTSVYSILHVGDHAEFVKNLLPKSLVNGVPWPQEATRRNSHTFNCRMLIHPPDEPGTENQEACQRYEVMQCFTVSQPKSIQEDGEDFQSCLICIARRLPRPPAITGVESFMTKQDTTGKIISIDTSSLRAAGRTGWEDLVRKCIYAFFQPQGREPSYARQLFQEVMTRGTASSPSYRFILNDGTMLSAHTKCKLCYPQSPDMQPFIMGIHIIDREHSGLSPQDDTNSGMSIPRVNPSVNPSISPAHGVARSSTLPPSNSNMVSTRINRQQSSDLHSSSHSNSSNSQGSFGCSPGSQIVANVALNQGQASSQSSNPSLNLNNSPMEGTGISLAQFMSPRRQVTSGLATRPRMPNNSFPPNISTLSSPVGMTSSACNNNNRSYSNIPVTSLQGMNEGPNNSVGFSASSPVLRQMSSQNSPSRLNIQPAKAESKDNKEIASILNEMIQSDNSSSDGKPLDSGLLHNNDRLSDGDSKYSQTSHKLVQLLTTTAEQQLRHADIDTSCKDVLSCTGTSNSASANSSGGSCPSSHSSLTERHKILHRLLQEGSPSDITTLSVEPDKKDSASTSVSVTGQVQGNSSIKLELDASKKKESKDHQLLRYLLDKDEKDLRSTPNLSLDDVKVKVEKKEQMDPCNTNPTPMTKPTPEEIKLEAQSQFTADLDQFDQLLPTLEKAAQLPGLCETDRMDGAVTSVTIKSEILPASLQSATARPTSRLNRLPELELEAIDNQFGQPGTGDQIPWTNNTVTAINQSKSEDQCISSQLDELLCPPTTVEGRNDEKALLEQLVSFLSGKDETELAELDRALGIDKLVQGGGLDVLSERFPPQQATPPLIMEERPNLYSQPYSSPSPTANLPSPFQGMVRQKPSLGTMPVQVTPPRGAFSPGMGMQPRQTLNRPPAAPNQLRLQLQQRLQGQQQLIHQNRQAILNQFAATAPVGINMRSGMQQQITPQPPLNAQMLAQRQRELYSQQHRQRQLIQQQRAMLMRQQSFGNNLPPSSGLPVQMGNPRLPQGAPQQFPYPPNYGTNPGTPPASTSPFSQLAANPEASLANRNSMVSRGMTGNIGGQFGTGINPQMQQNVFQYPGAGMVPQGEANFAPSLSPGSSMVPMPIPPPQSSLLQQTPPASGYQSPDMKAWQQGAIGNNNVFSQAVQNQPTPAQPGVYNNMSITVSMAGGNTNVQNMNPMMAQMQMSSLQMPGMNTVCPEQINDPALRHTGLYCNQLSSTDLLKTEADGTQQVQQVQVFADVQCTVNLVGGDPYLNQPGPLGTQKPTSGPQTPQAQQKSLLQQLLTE
SRC3 inh: SRC3 coactivator transcriptional activity inhibitors, primary screen, cell-based, luminescence; HEK293 GAL4-SRC3 luciferase reporter; inhibition, % at 3.6 µM; 360,000 compounds, 0.17% hits; AID 588352, 2011;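 active = inhibition above a per-campaign cutoff, the mean of all compounds plus 3 SD, cut at about 60% in these data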;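 note: 0% = DMSO-treated cells and 100% = gossypol-treated cells at 36 µM; higher means less SRC3-driven luciferase light from the GAL4 reporter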
LRH-1 inv ag: LRH-1 (NR5A2) inverse agonists, primary screen, cell-based, luminescence, HEK293T, StAR-luciferase reporter. 360,000 compounds, 0.13% hits. Nuclear receptor subfamily 5 group A member 2 (Homo sapiens), O00482. inhibition, % at 3.6 µM. AID 602396, 2012. LRH-1 transfected, 24 h;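 active = inhibition above the mean inhibition of all tested compounds plus 3 SD, cut at about 73% in these data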;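 note: 0% = DMSO wells and 100% = reporter-only cells lacking LRH-1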
Gal4-VP16 ctr: Gal4-VP16 luciferase reporter inhibitors, counter-screen for COUP-TFII antagonist project, cell-based, luminescence, HEK293 | shares compounds with NR2F2 inh | 2,500 compounds, 25% hits | inhibition, % at 8.5 µM | AID 687007, 2013; in the data active = inhibition above about 13%
NR2F2 inh conf: NR2F2 transcriptional activity inhibitors, confirmation, cell-based, luciferase reporter, HEK293, triplicate | inhibition, % at 8.5 µM | shares compounds with NR2F2 inh | HEK293 NGFI-A luciferase reporter, luminescence | 2,500 compounds, 45% hits | AID 687008, 2013;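 active = mean inhibition over three repeats above a set limit taken from the earlier primary screen, cut at about 38% in these data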;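 note: 100% = cells given the luciferase reporter alone without the COUP-TF2 vector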
An asterisk follows results filed as active; / = no result given. Sampled rows, rich in hits. Any-hit rate of the full collection: about 1.1%.

SMILES | NCOA2 inhibitor | NR2F2 inh | GalR3 antagonist | SRC1 inh | SRC3 inh | LRH-1 inv ag | Gal4-VP16 ctr | NR2F2 inh conf
S=C(NCCCc1cnc[nH]1)NCCCN(Cc1ccc(Cl)cc1)c1ccc(Br)cn1 | 45 | 38* | -3 | 6 | 61 | 94* | 10 | -2
CCc1ccc(N(C(=O)c2snc(C(N)=O)c2N)C(C(=O)NC2CCCC2)c2ccco2)cc1 (configuration not stated) | -11 | 20 | -8 | -58 | -7 | 2 | / | /
O=C(Nc1ccn(Cc2ccccc2F)n1)c1ccc(COc2ccccc2Cl)cc1 | 10 | 61* | -8 | 13 | 40 | 25 | -15 | 24
CS(=O)(=O)N(CC(=O)N1CCN(Cc2ccc3c(c2)OCO3)CC1)Cc1ccc(Cl)cc1 | 9 | 40* | -10 | 19 | 8 | 55 | 10 | 20
COc1ccc(-n2ncc3c(N4CCC(C)CC4)ncnc32)cc1 | -27 | -16 | 5 | -71 | -86 | -64 | / | /
CCOc1ccc(C(=O)O/N=C(\N)c2ccccn2)cc1 | 65* | 81* | 4 | 17 | 39 | 29 | -93 | -4
O=C(NC1CCCCN(Cc2cccc(C(F)(F)F)c2)C1=O)c1cccc(F)c1 (configuration not stated) | 9 | 8 | / | / | / | / | / | /
O=C(Nc1ccc(S(=O)(=O)N2CCOCC2)cc1)c1ccc(S(=O)(=O)N2CCOCC2)cc1 | 5 | -9 | -5 | -8 | 10 | 1 | / | /
CCc1ccn2cc(-c3cc(-c4ccccc4)no3)nc2c1 | 74* | 88* | -3 | 44 | 52 | 33 | 18* | 67*
O=C(N=C1N(CC2CC2)CC2(C=C3CCCCC3n3c(=O)n(-c4ccccc4)c(=O)n32)N1C(=O)OCc1ccccc1)c1ccccc1 (configuration not stated) | 2 | -9 | / | / | / | / | / | /
CC(CCN1CCC(C(O)(c2ccccc2)c2ccccc2)CC1)Oc1cccc(C(F)(F)F)c1 (configuration not stated) | 7 | 16 | / | / | / | / | / | /
O=C(C1CCCN(S(=O)(=O)c2ccccc2)C1)N1CCCc2ccccc21 (configuration not stated) | 13 | 37* | -1 | 5 | -12 | 17 | -10 | 8
CCCCc1ccc2nc(NC(=O)c3cccs3)sc2c1 | / | -31 | / | / | / | / | / | /
CN(C)S(=O)(=O)Oc1ccc(C(=O)Nc2cccc(Cl)c2)cc1 | -34 | -18 | -2 | -47 | -61 | -92 | / | /
COC(=O)[C@H]1C[C@@]2(C)c3ccccc3N(S(=O)(=O)c3ccccc3)[C@H]2N1 | 23 | -7 | / | / | / | / | / | /
Cc1ccc(-n2c(SCC(=O)Nc3ccc(OCc4ccccc4)cc3)nnc2-c2cnccn2)cc1 | 3 | -11 | / | / | / | / | / | /
COCCNc1nc(N)c([N+](=O)[O-])c(NC2CCCCC2)n1 | 15 | 7 | -4 | 16 | -1 | 15 | / | /
CCN(CC)S(=O)(=O)c1cccc(-n2c(O)c(C=Nc3ccccc3C(=O)O)c3ccccc3c2=O)c1 | 37 | 47* | -8 | 11 | 29 | 41 | -30 | 42*
O=C(O)CCCN1C(=O)/C(=C\c2ccco2)SC1=S | 47 | 44* | -4 | 2 | 23 | 10 | 50* | 36
COCCCNC(=O)C[C@H]1C[C@@]2(C(=O)OC)C(=C[C@H](C(C)(C)C)O[C@@H]2C)N(Cc2cccc3ccccc23)C1=O | 2 | 1 | / | / | / | / | / | /
CCn1c2ccccc2c2cc(C=NNC(=O)c3cc(-c4ccc(OC)cc4)n[nH]3)ccc21 | -32 | -24 | / | / | / | / | / | /
Nc1nc(F)nc2c1ncn2[C@@H]1O[C@H](CO)[C@@H](O)[C@H]1O | 69* | 82* | -8 | 88* | 92* | 102* | 55* | 65*
O=C(c1cccs1)C1CCN(c2ncnc3sccc23)CC1 | / | 76* | / | / | / | / | 12 | 69*
COc1cc(NC(=O)CSc2nc3[nH]ncc3c(=O)n2-c2ccccc2C)cc(OC)c1OC | -9 | -1 | 4 | 1 | -3 | 18 | / | /
COC(=O)[C@]12C[C@H](CC(=O)NCc3ccc(OC)c(OC)c3)C(=O)N(Cc3ccc(Cl)cc3Cl)C1=C[C@H](C(C)(C)C)O[C@@H]2C | 5 | 4 | / | / | / | / | / | /
SMILES | NCOA2 inhibitor | NR2F2 inh | GalR3 antagonist | SRC1 inh | SRC3 inh | LRH-1 inv ag | Gal4-VP16 ctr | NR2F2 inh conf
COc1cc(NC(=O)c2cccs2)c(C(=O)OCC(=O)c2cc(C)n(-c3ccccc3)c2C)cc1OC | 57* | 65* | 2 | 11 | 27 | 2 | 18* | 37
COc1ccc(CC(=O)Nc2ccc(-c3cn4cccc(C)c4n3)cc2)cc1OC | 0 | -5 | -6 | 6 | -1 | 4 | / | /
COC(=O)C1CN(C2CCCC2)CCS(=O)(=O)N1Cc1ccc(F)cc1 (configuration not stated) | 8 | -13 | / | / | / | / | / | /
COc1ccc(CNC(=O)c2cccc3c(-c4ccc(F)c(F)c4)coc23)cc1OC | / | / | / | 18 | 15 | 19 | / | /
COCCCN1C(=O)[C@H](CC(=O)NCc2ccccc2)[C@]2(C(=O)OC)CCCCC=C12 | 2 | -4 | / | / | / | / | / | /
c1ccc(CN2CCN(c3ncnc4sccc34)CC2)cc1 | / | 71* | / | / | / | / | 0 | 50*
CN(C)c1ccc(N=Nc2nc3ccccc3n2C)cc1 | 14 | 61* | -3 | -2 | 26 | -32 | 7 | 22
COc1ccc(-c2nc(N3CCCCCC3)sc2C(=O)c2ccccc2)cc1 | -35 | 58* | -2 | -9 | 6 | -4 | -11 | -2
Cc1ccc[n+](CC(=O)Nc2cc(C(F)(F)F)ccc2Cl)c1 | -5 | 7 | -4 | -5 | 3 | -12 | / | /
COc1ccc(C2C(C#N)=C(N)SC(N)=C2C#N)cc1OC | -14 | -2 | -3 | -21 | -3 | 15 | / | /
Cc1cc(C)n(-c2ccc(C(=O)Nc3ccc(C)c(S(=O)(=O)N(C)C)c3)cc2)n1 | 12 | 48* | 0 | 8 | 22 | 3 | -4 | 24
CCCCCCCCNc1ncnc2ccccc12 | / | / | / | 27 | 20 | 53 | / | /
O=S(=O)(c1ccc(Cl)cc1)N1CCN(c2ncnc3sccc23)CC1 | 10 | 47* | -10 | 6 | 11 | 21 | 3 | 27
Clc1cccc(CNc2nnnn2-c2ccccc2)c1 | 26 | 39* | -6 | -41 | 9 | 10 | 2 | 6
Cc1nc(SCc2cccc(C(=O)O)c2)nc2c1CCCC2 | 53* | 52* | -4 | -48 | -47 | -43 | 23* | 4
O=C(CCc1ccccc1)c1ccc2c(c1)OCCCO2 | -56 | -32 | -4 | -207 | -93 | -136 | / | /

High-throughput results as filed in PubChem BioAssay.
